Source: PubChem (The Scripps Research Institute Molecular Screening Center)
hgDAF12 agonist = hgDAF-12 agonism, primary luciferase screen; HEK293 GAL4-hgDAF12 UAS-luciferase reporter, agonist luminescence; normalized to butyrate control; activation, % at 6.8 µM; 370,000 tested, 1.8% active;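 active = activation above a cutoff set at the mean of all screened compounds plus 3 SD, cut at about 10% in these data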
hcDAF12 agonist = H. contortus DAF-12 activation, primary screen; activation, % at 6.8 µM; AID 652067; 370,000 tested, 1.4% active; HEK293 hcDAF-12 lit1-tk-luc reporter, luminescence; 0% DMSO, 100% Δ7-dafachronic acid;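 active = activation above the mean of all tested compounds plus 3 SD, cut at about 5.5% in these data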
GAA850 FXN act = activators of GAA850 frataxin (FXN) promoter. 360,000 tested, 0.56% active. HEK293 lucGAA850 FXN promoter luciferase reporter, 24 h; percent of 10 µM SAHA response. AID 540364. activation, % at 6 µM;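 active = activation above the average of all compounds screened plus 3 SD, cutoff fixed separately per campaign, cut at about 7.5% in these data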
DAX1 inh-1 = inhibitors of human orphan nuclear receptor DAX1 (NR0B1); 340,000 tested, 0.99% active; inhibition, % at 6.75 µM; HEK293 Gal4-DAX1 luciferase reporter, luminescence; AID 504766; P51843;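 active = inhibition above the mean over all tested compounds plus 3 SD, cut at about 4.2% in these data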;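 also: inhibition shows as a rise in luminescence from relieved DAX1 repression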
Target sequence (P51843 207-470 limits assumed): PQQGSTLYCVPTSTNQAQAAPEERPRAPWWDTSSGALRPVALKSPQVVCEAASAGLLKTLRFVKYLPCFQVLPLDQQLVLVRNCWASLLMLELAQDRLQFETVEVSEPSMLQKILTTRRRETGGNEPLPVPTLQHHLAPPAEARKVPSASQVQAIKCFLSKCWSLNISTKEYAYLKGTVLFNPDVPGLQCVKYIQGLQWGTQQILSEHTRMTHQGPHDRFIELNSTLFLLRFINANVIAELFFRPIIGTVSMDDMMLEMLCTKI
DAX1 inh-2 = inhibitors of DAX1 repression of SF-1 activated StAR promoter | HEK293T StAR-luciferase reporter, SF-1/DAX-1 repression relief | inhibition, % at 6.8 µM | 370,000 tested, 1.1% active;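 active = inhibition above the mean over all tested compounds plus 3 SD, cut at about 3.6% in these data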;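 also: higher inhibition means more luminescence from relief of DAX-1 repression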
ssDAF12 agonist = activators of S. stercoralis DAF-12 nuclear receptor | AID 652126 | 370,000 tested, 1% active | HEK293 ssDAF-12/GRIP1 lit1-tk-luc reporter, luminescence; % of 3 µM dafachronic acid response | activation, % at 6.8 µM;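 active = activation above the mean over all tested compounds plus 3 SD, cut at about 0.9% in these data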
LXRb hcDAF ctr = LXR-beta agonism as hcDAF-12 counter-screen | 3,400 tested, under 10 active | activation, % at 6.8 µM | AID 743027 | HEK293 Gal4-LXR tk-luc reporter, luminescence, 24 h; normalized: DMSO 0%, positive control 100% | shares compounds with hcDAF12 agonist;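 active = mean percent activation of the reporter above a cutoff set as the average over tested compounds plus their standard deviation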
Target sequence (P55055 whole entry, looked up, the tested form may be a part): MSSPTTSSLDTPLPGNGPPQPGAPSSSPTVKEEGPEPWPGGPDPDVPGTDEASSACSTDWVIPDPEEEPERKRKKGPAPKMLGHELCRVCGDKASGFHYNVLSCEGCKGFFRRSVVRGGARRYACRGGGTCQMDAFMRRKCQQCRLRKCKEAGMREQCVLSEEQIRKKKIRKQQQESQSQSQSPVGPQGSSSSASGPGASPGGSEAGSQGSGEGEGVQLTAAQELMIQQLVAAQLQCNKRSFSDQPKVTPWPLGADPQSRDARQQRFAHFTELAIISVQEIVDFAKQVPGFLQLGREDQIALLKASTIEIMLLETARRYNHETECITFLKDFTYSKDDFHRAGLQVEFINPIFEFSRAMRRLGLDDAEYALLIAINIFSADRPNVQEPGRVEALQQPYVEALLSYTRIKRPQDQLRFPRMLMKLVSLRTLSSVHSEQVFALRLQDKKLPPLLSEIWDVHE
hcDAF12 conf = confirmation of H. contortus DAF-12 agonists | shares compounds with hcDAF12 agonist | HEK293 hcDAF-12 lit1-tk-luc reporter, luminescence; % of Δ7-dafachronic acid response | activation, % at 6.8 µM | 3,400 tested, 61% active | AID 743032;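 active = mean activation across triplicate tests above the threshold derived from the earlier primary screen, cut at about 5.5% in these data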
hgDAF12 conf = hgDAF-12 agonism, confirmation assay; 3,300 tested, 80% active; shares compounds with hgDAF12 agonist; activation, % at 6.8 µM; HEK293 GAL4-hgDAF12 luciferase reporter, agonist mode; percent of butyrate response;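 active = mean activation over triplicate wells above the hit cutoff derived from the earlier primary screen, cut at about 11% in these data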
LXRb DAF12 ctr = counter-screen for DAF-12 agonists: agonists of human LXR-beta. shares compounds with hgDAF12 agonist. HEK293 Gal4-LXR luciferase reporter, 24 h. activation, % at 6.8 µM. 3,300 tested, under 10 active. AID 743051;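 active = mean activation of the triplicate above a set limit carried over from the primary screen, none filed active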
Hits are given with their value; - = inactive; . = no result shown. Rows were chosen to be rich in hits. Some 4.5% of all compounds tested hit in one or more screens of this group.

SMILES | hgDAF12 agonist | hcDAF12 agonist | GAA850 FXN act | DAX1 inh-1 | DAX1 inh-2 | ssDAF12 agonist | LXRb hcDAF ctr | hcDAF12 conf | others
CC(=NNC(=O)CSc1nnc(-c2ccccc2)n1-c1ccccc1)c1ccc2ccccc2c1 | - | - | . | . | - | - | . | .
CCN(CC)S(=O)(=O)c1ccc(-c2nnc3sc4cccc(C)c4n23)cc1 | - | 7.1 | - | - | - | - | - | -
COc1ccc2nc3sc(C(=O)NCCCN4CCc5ccccc5C4)cc3cc2c1 | - | 8.0 | - | - | - | - | - | 6.8
CN(C)c1cccc(/C=C2\CC3(OC(=O)c4ccc(F)cc4)CCCN2C3)c1 (stereo not given) | - | - | . | . | - | - | . | .
CN1CCN(C(=O)c2cc3sc4ccccc4c3s2)CC1 | 13 | 7.3 | - | . | 4.5 | - | - | -
CCCCN(C(=O)c1cccc(S(=O)(=O)N2CCN(C)CC2)c1)c1c(N)n(CCCC)c(=O)[nH]c1=O | - | - | - | - | - | - | . | .
O=C(Nc1ccc2c(c1)OCCO2)c1ccc(Br)cc1 | 15 | 8.3 | - | - | - | - | - | 7.2 | hgDAF12 conf=14;LXRb DAF12 ctr=-
COc1ccc(Cn2ccc3ccc(-c4ccc5ccn(C(=O)c6ccccc6OC)c5c4)cc32)cc1 | - | - | . | . | - | - | . | .
Cc1ccc(-c2cn(-c3ccccc3)c(SCC(=O)NC3CCS(=O)(=O)C3)n2)cc1C (stereo not given) | 17 | 8.4 | - | - | - | - | - | - | hgDAF12 conf=-;LXRb DAF12 ctr=-
O=C(Nc1ccccc1)N1CCc2ccccc2C1 | 11 | 6.8 | - | - | - | - | - | 7.9
O=C(Nc1ccc2c(c1)CCC2)c1cccc(F)c1 | 19 | 8.0 | - | - | 4.4 | - | - | 5.7 | hgDAF12 conf=14;LXRb DAF12 ctr=-
COc1cc(NC(=O)C(OC(=O)CNC(=O)c2ccccc2)c2ccccc2)cc(C(F)(F)F)c1 (stereo not given) | - | - | . | . | . | - | . | .
O=C(Nc1ccccn1)c1cc2ccccc2o1 | - | 10 | - | - | - | - | - | 13
Cc1ccc2c(c1)N(CCCC(=O)N(C)Cc1ccccc1Cl)C(=O)CO2 | - | - | . | . | - | - | . | .
COc1ccc(C2NC(=O)CS2)cc1OC (stereo not given) | - | - | - | - | - | - | . | .
Cc1ccc2nc(NC(=O)CSCC(=O)OCC(=O)c3ccc(Br)cc3)sc2c1 | - | - | - | - | - | - | . | .
COc1cc(OC)cc(C(=O)OCC(=O)Nc2nnc(-c3ccccc3)o2)c1 | - | - | - | - | - | - | . | .
CCc1cccc(NC(=S)Nc2cccc3ccccc23)c1 | - | 7.4 | - | - | - | - | - | 5.9
c1csc(-c2ccc(N3CCOCC3)nn2)c1 | 13 | 6.6 | - | - | - | - | - | 5.8
COC(=O)c1cc2c(s1)-c1ccccc1CC2 | - | - | - | - | - | - | . | .
CCCCN(C(=O)c1cccc(S(=O)(=O)N2CCOCC2)c1)c1c(N)n(CCC)c(=O)[nH]c1=O | - | 8.2 | - | - | - | - | - | -
COc1ccc2oc(C(=O)OCC(=O)N3CCN(C(C)=O)CC3)c(C)c2c1 | - | - | - | - | - | - | . | .
Nc1ccc(-c2nc3ccc(N)cc3s2)cc1 | 19 | 7.5 | - | - | - | 1.1 | - | 8.3 | hgDAF12 conf=16;LXRb DAF12 ctr=-
CC1(C(=O)NS(=O)(=O)c2ccc3ccccc3c2)CCN1C(=O)Cc1ccc(-c2ccccc2)cc1 (stereo not given) | - | - | - | . | - | - | . | .
COc1cccc(C(=O)NNC(=O)C(=O)Nc2cccc3ccccc23)c1 | - | - | - | - | - | - | . | .
SMILES | hgDAF12 agonist | hcDAF12 agonist | GAA850 FXN act | DAX1 inh-1 | DAX1 inh-2 | ssDAF12 agonist | LXRb hcDAF ctr | hcDAF12 conf | others
O=C(/C=C\Nc1cccc(F)c1)c1cccs1 | - | 9.8 | - | - | 3.6 | 1.5 | - | 18
Cc1cc(/C=C2\SC(=S)NC2=O)c(C)n1-c1ccccc1 | - | 13 | - | . | - | 1.6 | - | 13
C=CCN1C(=O)[C@H](CC(=O)NCCC(C)C)[C@@]2(C(=O)OCC)CCCC=C12 | - | - | . | . | - | - | . | .
O=C1c2cccc(NCCNCCO)c2C(=O)c2cccc(NCCNCCO)c21 | - | 8.9 | - | - | - | - | - | 14
CCc1noc(C)c1C(=O)N(CC)c1nc2c(C)cccc2s1 | - | - | - | - | - | - | . | .
CCn1cc(C(=O)N2CCc3ccccc32)c(=O)c2cc(S(=O)(=O)N(C)C3CCCCC3)ccc21 | - | - | - | - | - | - | . | .
O=C(Nc1ccc2c(c1)OCO2)c1noc2c1CCCC2 | 15 | 8.1 | - | - | - | - | - | 8.5 | hgDAF12 conf=16;LXRb DAF12 ctr=-
O=C1C[C@@H](O)[C@H](O)c2cccc(O)c21 | - | - | . | . | - | - | . | .
Cc1ccc(O)c(-c2cc(-c3ccccc3F)[nH]n2)c1 | - | 11 | - | - | - | - | - | 9.4
Cc1ccc(NC(=O)c2ccc3c(c2)OCO3)cc1Cl | 17 | 8.0 | - | 4.7 | - | 1.7 | - | - | hgDAF12 conf=18;LXRb DAF12 ctr=-
CCC(=O)N1CCc2cc(Br)c(S(=O)(=O)NCCCN(C)Cc3ccccc3)cc21 | - | - | . | . | - | - | . | .
COC(=O)[C@@]12CCCCC3=C1N(CCC3)C(=O)[C@H]2CC(=O)NCCCN1CCCC1=O | - | - | . | . | - | - | . | .
Cc1ccccc1C(=O)Nn1cnc2ccccc2c1=O | 15 | 9.8 | - | - | - | 1.7 | - | 8.6 | hgDAF12 conf=-;LXRb DAF12 ctr=-
N=c1c2ccccc2nnn1-c1cccc(C(F)(F)F)c1 | - | - | - | - | - | - | . | .
O=C(N/N=C/c1cc(Br)cs1)c1ccc2c(c1)OCCO2 | 15 | 6.6 | - | . | - | - | - | - | hgDAF12 conf=24;LXRb DAF12 ctr=-
COc1ccccc1C(=O)Nc1ccc2c(c1)OCCO2 | 14 | 6.8 | - | - | - | - | - | 6.6 | hgDAF12 conf=14;LXRb DAF12 ctr=-
Cn1c(N/N=C/c2cc3ccccc3nc2Cl)nc2ccccc21 | 15 | 12 | - | - | - | 1.4 | - | 11 | hgDAF12 conf=17;LXRb DAF12 ctr=-
CCN(CC)c1ncnc2c1ncn2[C@H]1CN(Cc2ccccc2)C[C@@H](CO)O1 | - | - | - | . | - | - | . | .
Fc1ccc(NC(=S)N2CCOCC2)c(F)c1 | - | - | - | - | - | - | . | .
O=C(/C=C/Nc1cccc(F)c1)c1ccco1 | 12 | 8.8 | - | - | - | 1.4 | - | 8.1
COc1ccc(-c2nc3ccccn3c2Cl)cc1 | 14 | 15 | - | - | - | 3.2 | - | 19 | hgDAF12 conf=24;LXRb DAF12 ctr=-
